# From PubChem BioAssay AID1466 (National Center for Advancing Translational Sciences (NCATS), 2008)
# The whole screen tested about 200,000 compounds, of which about 10 (0.005%) were called active. About 8% were inconclusive and are not listed. Calls come from the whole dose curve; as a rule, active = well fitted inhibition curve with a large enough effect; inconclusive = small, poorly fitted or top-dose-only effect, or effect the other way, or another doubt; inactive = no such curve, though single readings can be large or run the other way. The list comes from a sample in which actives are over-represented; it also holds similar structures and randomly drawn compounds. Entries that show only a call come without a potency.
# Biological target: Lysosomal alpha-glucosidase (Homo sapiens) (UniProt P10253)
# Assay: qHTS Assay for Inhibitors of Human alpha-Glucosidase as a Potential Chaperone Treatment of Pompe Disease
# Details: purified human GAA, 4-MU-alpha-glucoside fluorescence; series mostly up to 76.9 µM
# Text: NIH Chemical Genomics Center [NCGC] NIH Molecular Libraries Probe Production centers Network [MLPCN] MLPCN Grant: 1R03MH084841-01 Assay Submitter (PI): Wei Zheng NCGC Assay Overview: Alpha-glucosidase is responsible for hydrolysis of terminal, non-reducing 1,4-linked alpha-D-glucose residues with release of alpha-D-glucose. It is a lysosomal hydrolase that is required for the degradation of a small percentage (1-3%) of cellular glycogen in human. Deficiency of this enzyme results in glycogen-storage disease type II (GSDII), also referred to as Pompe disease, an autosomal recessive disorder. Structurally normal glycogen is accumulated in lysosomes and cytoplasm in affected patients, primarily in muscle tissues. Excessive glycogen storage within lysosomes may interrupt normal functioning of other organelles and leads to cellular injury. In turn, this leads to enlargement and dysfunction of the entire organ involved (eg, cardiomyopathy and muscle weakness). It has reported that the improper folding and trafficking of alpha-glucosidase resulting from the genetic mutations may account for a significant number of Pompe patients. […] We optimized this alpha-glucosidase assay in 1536-well plate format for identifying the novel small molecule inhibitors with the structures other than the sugar analogs in order to develop the new pharmacological chaperones.
# NCGC Assay Protocol Summary: This is a fluorogenic enzyme assay with 4-methylumbelliferyl-alpha-D-[…] as the substrate and human alpha-glucosidase as the enzyme preparation. Upon the hydrolysis of this fluorogenic substrate, the resulting product, 1. 4-methyllumbelliferone, can be excited at 365 nm and emits at 440 nm which can be detected by a standard fluorescence plate reader. Data were normalized to the controls for basal activity (without enzyme) and 100% activity (with enzyme). In the AC50 values were determined from concentration-response data modeled with the standard Hill equation. Assay buffer: 50 mM citric acid (titrated with potassium phosphate to pH 5.0), 0.005% Tween-20, pH 5.0. (pH 5.0 is an optimal condition for this enzyme assay) 1536-well assay protocol for the human alpha-glucosidase: (1) Add 2 ul/well of enzyme (4 nM final) (2) Add 23 nL compounds in DMSO solution. The final titration was 0.7 nM to 77 uM. (3) Add 1 ul of substrate (400 uM final) (4) Incubate at room temperature for 20 min. (5) Add 2 ul stop solution (1M NaOH and 1M Glycine mixture, pH 10) (6) Detect the assay plate in a ViewLux plate reader (PerkinElmer) with Ex=365 nm and Em=440nm. Keywords: Alpha-glucosidase, Pompe Disease, pharmacological chaperone, chaperone therapy, high throughput screening, alpha-glucosidase inhibitor, MLSMR, MLSCN, NIH Roadmap, qHTS and NCGC
# Potency is the fitted concentration of half-maximal effect.
row,Structure (SMILES),Potency
1,CCN1CC2C3CCC(C)(O3)C2C1 (stereo not given),inactive
2,Cc1c(C(=O)O)cccc1-n1c(C)cc(/C=C2\C(=O)NC(=O)N(c3ccc4c(c3)OCO4)C2=O)c1C,inactive
3,Cc1cc(/C=C2/C(=O)NC(=O)N(Cc3ccco3)C2=O)c(C)n1-c1ccc(C(=O)O)cc1,31.6 µM (active)
4,Cc1ccc(-n2c(C)cc(/C=C3\C(=O)NC(=O)N(C)C3=O)c2C)cc1C,inactive
5,CCOP(=O)(OCC)C(NC(=O)c1ccc(OC)cc1)C(Cl)(Cl)Cl (stereo not given),inactive
